Test results reported in PubChem BioAssay (NCI).
Compounds without any hit were thinned out: in the full panel of roughly 79,000, 15% have a hit. Unmarked numbers belong to inactive results. Cut-off read from the data, not from the text of the source: active = growth inhibition above about 70%; inactive = the rest.

Experiment: NCI Yeast Anticancer Drug Screen. Data for the rad50 strain (AID 155);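 note: 0% = growth of vehicle-only cultures of the same strain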
Settings: S. cerevisiae rad50 strain growth inhibition; at 50.0 µM; hits give high values
Method in brief: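 Yeast carrying a defined DNA repair defect were exposed to test compounds, and growth was compared with vehicle-treated controls to give percent inhibition.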

Row | SMILES | growth inhibition [%]
1 | COC(=O)c1ccccc1OC(=S)N(C)C | -8.75
2 | C=C(C)C#CC1(O)C=C(OC)C(OC)=CC1=O (stereo not given) | -36.4
3 | CCOC(=O)/C(C#N)=C\N(C)C | 8.75
4 | O=S1c2ccc(Cl)cc2CC(SSC2Cc3cc(Cl)ccc3S(=O)c3ccccc32)c2ccccc21 (stereo not given) | 18.5
5 | O=C1OC(=O)c2ccccc21 | 5.25
6 | Cc1nc(Nc2ccc(Cl)c(Cl)c2)sc1C(/C=C/c1ccc2c(c1)OCO2)=N/Nc1ccc([N+](=O)[O-])cc1[N+](=O)[O-] | -21.2
7 | O=C(N/N=C/c1ccc(Cl)cc1)C(c1ccccc1)N1CCCCC1 (stereo not given) | 4.7
8 | O=[N+]([O-])c1ccc(N=NN2CCOCC2)cc1 | -0.55
9 | CC(C)(C)C(=O)CC(=O)C(C)(C)C.CC(C)(C)C(=O)CC(=O)C(C)(C)C.CC(C)(C)C(=O)CC(=O)C(C)(C)C.[Co] | -10.1
10 | CSC(=N\N=C\c1c(F)cccc1Cl)/N=C/N(C)C | 8.7
11 | O=C(O)c1cscc1Cc1ccccc1 | 0.9
12 | C=C(CCCC(C)OC(C)OCC)[Si](C)(C)C (stereo not given) | -26.2
13 | CC1(C)N=C(N)N=C(N)N1c1cccc(OCc2cccc([N+](=O)[O-])c2)c1 | 0.55
14 | Cc1cc(S(=O)(=O)O)c(NC(=O)C(=O)C2C=CCS2(=O)=O)cc1Cl (stereo not given) | -5.2
15 | C=C(C)C(=O)OC1C[C@H](COC(C)=O)C2CC=C(CO)C2C2OC(=O)C(=C)[C@H]12 (stereo not given in full) | 16.9
